HTT cytoprotect – qHTS Multiplex Assay to Identify Dual Action Probes in a Cell Model of Huntington: Cytoprotection (ATP); PC12 HTT-Q103 induced, cytoprotection, ATP luminescence, 40 h; Potency, µM (top dose mostly 56.4 µM), for the others: cytoprotection (ATP increase), actives largely listed as activators; 230,000 compounds, 0.14% hits; AID 1471, 2008; further: % of control where 0% means no effect; nearly all actives have a fitted effect of over 45% in size
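Compounds added alongside 100 nM tebufenozide, which induces toxic Q103 huntingtin exon 1-GFP in stable PC12 cells; surviving cells quantified by luminescent ATP measurement. Medium: phenol red-free DMEM, 5% equine and 5% calf serum.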
PINK1 expr mod – A Quantitative High throughput Screen to Identify Chemical Modulators of PINK1 Expression; Potency, µM (highest dose often 76.6 µM), without a hit: at the highest dose activation (PINK1 increase), actives largely listed as activators; AID 624263, 2012; PINK1 immunofluorescence, high-content cytometry, 24 h; 410,000 compounds, 0.2% hits; active means well fitted activation curve with a large enough effect; inconclusive means small, poorly fitted or top-dose-only effect; cell line not stated here; further: % of control where 0% means no effect; nearly all actives have a fitted effect of over 65% in size
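Fluorescence from anti-PINK1 antibody, together with nuclear and cell stains, was scanned on a laser-scanning cytometer. Before staining, stable-line cells were incubated 24 hours with compounds at 5 concentrations; primary antibody 12 h at 10 degrees C.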
Epigenetic derep – Quantitative High-Throughput Screen for Regulators of Epigenetic Control | murine LDR cells, GFP reporter derepression, 30 h | Potency, µM (series often up to 53.9 µM), for inactives: at the highest dose GFP activation, usual class: activators | 280,000 compounds, 0.2% hits; further: % of control where 0% means no effect; nearly all actives have a fitted effect of over 60% in size
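GFP-positive cell count by laser-scanning cytometry (objects 20–120 um) after 30 h, 37 C compound exposure of murine LDR cells; reporter is CMV-GFP integrated at a silenced locus, inducible by HDAC or DNMT inhibitors.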
PTAP TSG101 blk – qHTS Assay for Iinhibitors of HIV-1 Budding by Blocking the Interaction of PTAP/TSG101; Tumor susceptibility gene 101 protein (Homo sapiens), Q99816; Potency, µM (titrated, usually from 115 µM), inactives show top-dose activity change, negative = inhibition, hits mostly inhibitors; AID 493005, 2010; Fluorescence polarization, FITC-PTAP peptide / Tsg101 binding; 340,000 tested, under 10 active; active means well fitted inhibition curve with a large enough effect in the main read-out, with a control signal flat, not every such curve was filed as active; inconclusive means small, poorly fitted or top-dose-only effect, or effect the other way, or a change in a side signal; inactive means no such curve, though single readings can be large or run the other way; further: % of control where 0% means no effect
Target sequence (Q99816 whole entry, looked up): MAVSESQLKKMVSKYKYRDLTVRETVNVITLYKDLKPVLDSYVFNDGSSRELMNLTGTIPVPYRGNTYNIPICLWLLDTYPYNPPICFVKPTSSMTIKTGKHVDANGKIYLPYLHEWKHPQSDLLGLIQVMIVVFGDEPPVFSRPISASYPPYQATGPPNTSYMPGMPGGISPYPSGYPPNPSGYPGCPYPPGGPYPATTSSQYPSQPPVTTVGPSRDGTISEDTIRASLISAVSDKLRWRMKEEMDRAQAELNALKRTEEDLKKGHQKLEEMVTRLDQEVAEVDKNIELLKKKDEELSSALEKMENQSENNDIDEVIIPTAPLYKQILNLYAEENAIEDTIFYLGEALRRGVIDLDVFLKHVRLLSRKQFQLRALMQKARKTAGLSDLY
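Fluorescence polarization binding of Tsg101 binding domain (10 uM final) to FITC-labeled PTAP peptide (50 nM final) in HEPES pH 7.5 buffer with NaCl, Tween 20, EDTA, TCEP. Compounds added before peptide; binding 20 min at RT.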
HTT aggregate – qHTS Multiplex Assay to Identify Dual Action Probes in a Cell Model of Huntington: Aggregate Formation (GFP); AID 1688, 2009; PC12 HttQ103-GFP aggregates, Acumen cytometry, 40 h; 220,000 compounds, 1.1% hits; Potency, µM (titrated, usually from 46.1 µM), for inactives: top-dose activity change, negative = inhibition, usual class: inhibitors; further: on the % scale 0 is the no-effect control and ±100 the full control effect; nearly all actives have a fitted effect of over 60% in size
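Steps: seed 1500 PC12 HTTQ103-GFP cells/well; add tebufenozide, 100 nM final; add compound titration; add ATPLite reagent; quantify GFP aggregates by laser scanning cytometry.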
Anesthetic bind – qHTS Assay for Identification of Novel General Anesthetics; Ferritin light chain (Equus caballus), P02791; apoferritin/1-aminoanthracene competitive binding, fluorescence; Potency, µM (top dose mostly 77.5 µM), for the others: at the highest dose activity change, negative = displacement, actives largely listed as inhibitors; 350,000 compounds, 0.074% hits; further: on the % scale 0 is the no-effect control and ±100 the full control effect; nearly all actives have a fitted effect of over 20% in size
Target sequence (P02791 2-175 limits assumed): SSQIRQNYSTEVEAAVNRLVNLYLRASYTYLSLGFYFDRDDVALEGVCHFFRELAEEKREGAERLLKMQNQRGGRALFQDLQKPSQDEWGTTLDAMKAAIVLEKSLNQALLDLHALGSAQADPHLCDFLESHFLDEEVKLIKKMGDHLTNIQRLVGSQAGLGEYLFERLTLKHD
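In PBS, apoferritin at 10 uM is loaded with 1-AMA from a 50% saturated solution. After 10 min of compound exposure at ambient temperature, reduced 535 nm fluorescence indicates probe displacement.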
* = called active by the depositor; ? = inconclusive; nt = no result shown; [ ] = remark or other dose. Many of the other results were omitted from the sample, so hits are more common in it than they were. Unless noted, the call rests on the fitted dose curve; in most records, active means well fitted curve in the direction sought with a large enough effect; inconclusive means small, poorly fitted or top-dose-only effect, or another doubt; inactive means no such curve, though single readings can be large; an effect the other way counts as inactive or inconclusive. Potency means the concentration at half of the fitted maximal effect.

SMILES	HTT cytoprotect	PINK1 expr mod	Epigenetic derep	PTAP TSG101 blk	HTT aggregate	Anesthetic bind
CC(C)C(=O)NC(c1cccs1)c1cc([N+](=O)[O-])c2cccnc2c1O (centres undefined)	-49.2%[10 µM]	-2.6%	?	0.8%	2µM*	0.7%
Cc1ccc2cc3cc(C(=O)N(CC(=O)NC4CCCC4)c4cccc(C)c4C)sc3nc2c1	3.16µM*	2.2%[38.3 µM]	-0.9%	-8.4%	-2.6%	-23.3%
Cn1cnnc1Sc1nc([N+](=O)[O-])nn1C	-12.6%[10 µM]	0.2%	2.1%	0.4%	-12.6%[9.22 µM]	-1.0%
CCOc1ccc(S(=O)(=O)Nc2cc(Cl)ccc2O)cc1	16.3%[10 µM]	?	-4.8%	-3.4%	22.4µM*	-20.1%
O=C(N/N=C/c1cn(-c2ccccc2)nc1-c1ccccc1)c1ccco1	-5.9%[10 µM]	-1.3%[38.3 µM]	0.2%	-6.4%	8.4%	-7.7%
CCc1ccc(C(C)NC(=S)NC2CCCCC2)cc1 (centres undefined)	nt	?	nt	-5.3%	nt	-15.4%
CC1CN(C(=O)N2CCC(C(=O)NCCCc3ccccc3)CC2)c2cc(Cl)ccc2O1 (centres undefined)	nt	-1.8%	0.0%	nt	nt	-6.4%
COCCCNc1c2c3c(cccc3[nH]c1=O)C(=O)c1ccccc1-2	-39.9%	6.9%	?	?	10µM*	480.2%
Cc1sc2ncnc(N3CCN(CCOc4ccc(Cl)cc4)CC3)c2c1C	-35.0%	3.3%[38.3 µM]	2.2%	-7.1%	2µM*	7.9%
O=C(Cn1sc2ccccc2c1=O)NC12CC3CC(CC(C3)C1)C2	-108.9%	-0.7%	1.4%	-0.3%	10.7%	15.8µM*
c1ccc2c(N3CCCCCC3)nc(CN3CCCCC3c3nccs3)nc2c1 (centres undefined)	nt	1.6%	nt	nt	nt	nt
Cc1cc(C)nc(SCC(=O)N/N=C/c2cc(C)n(-c3ccccc3C)c2C)n1	nt	4.8%	0.0%	-1.4%	?	-12.3%
COC(=O)c1ccccc1-c1cc(C)cc2c1OC(CNC(=O)c1cc(C)n(C)n1)C2 (centres undefined)	nt	-0.2%	nt	nt	nt	nt
Cc1cc(SCC(=O)N/N=C/c2ccc(O)c(O)c2)c(C)cc1Br	-15.7%	-1.4%	8.5%	-1.6%	?	22.4µM*
Cn1cc(/C=C/c2cc[n+](C)cc2)c2cc(Cl)ccc21	nt	?	nt	20.7%	nt	66.4%
CCOC(=O)N1CCC(N2CCCC(CO)(Cc3cccc(OC)c3)C2)CC1 (centres undefined)	nt	1.0%	0.2%	-4.2%	0.0006µM*	-14.1%
O=C(N/N=C/c1ccccc1)c1cccc2ccccc12	nt	12.9%	nt	-1.9%	nt	nt
CCC(=O)/C=C1/Sc2ccccc2N1CC	2.6%[10 µM]	4.0%	1.0%	-1.6%	7.08µM*	-2.5%
O=C(c1noc2c1CCCCC2)N1CCN(c2cccc(C(F)(F)F)c2)CC1	nt	10.5%	-1.3%	nt	nt	67.2%
CC(C)n1c(NCCc2ccccc2)nc2c1c(=O)n(C)c(=O)n2C	29.3%[10 µM]	-0.1%	-1.0%	-1.5%	11.2µM*	-3.9%
Cc1sc2ncnc(N3CCC(C(=O)NNC(=O)COc4ccc(Cl)cc4)CC3)c2c1C	nt	-0.1%	nt	-4.0%	nt	nt
Cc1cc(C)c(C(=O)Nc2ccc(Br)c(C(F)(F)F)c2)c(C)c1	nt	12.6µM*	1.1%	-1.2%	20µM*	-13.5%
CNC(=O)[C@@H]1C[C@H](Sc2nc3ccccc3[nH]2)CN1Cc1cccc(C(F)(F)F)c1	nt	0.5%	nt	nt	nt	nt
O=C1c2cccc3c(N4CCCCC4)ccc(c23)C(=O)N1c1cccc(O)c1	-65.5%	4.7%	11.2µM*	?	?	12.7%
O=C(Nc1nnc(C(F)(F)F)s1)c1ccc(Br)s1	nt	?	-0.2%	-10.0%	5.62µM*	-4.7%
SMILES	HTT cytoprotect	PINK1 expr mod	Epigenetic derep	PTAP TSG101 blk	HTT aggregate	Anesthetic bind
CC(=O)c1ccc(N/N=C(/C(N)=O)C2=NC(C)(C)Cc3ccccc32)cc1	-20.8%[10 µM]	-5.7%	-0.6%	-1.2%	11.2µM*	2.3%
CC1CCN(S(=O)(=O)c2ccc3c(c2)C(=NO)c2cc(S(=O)(=O)N4CCC(C)CC4)ccc2-3)CC1	-92.5%	-2.4%	-1.2%	38.5%	3.16µM*	-19.8%
Cc1ccc(C)c(N(CC(=O)NC2CCCC2)C(=O)c2oc(C(C)(C)C)cc2C)c1	0.9%[10 µM]	-2.9%[38.3 µM]	-3.4%	-2.8%	25.1µM*	-4.8%
CCN(CC)c1ccc2nc3ccccc3[n+](CC)c2c1	nt	4.1%	nt	-0.8%	nt	?
Cc1cnc(-n2ncc(C(=O)NCc3cccnc3)c2C)nc1-c1ccc(F)cc1	nt	1.4%	nt	nt	nt	nt
CCN(CC)CCCC(C)Nc1cc(/C=C/c2ccccc2Cl)nc2cc(Cl)ccc12 (centres undefined)	-77.9%	0.3%	nt	nt	-19.7%	nt
CC(=O)C1=C(c2ccc(Br)cc2)C(=O)c2ccccc2C1=O	-82.1%[10 µM]	-0.2%	0.0%	-3.7%	5.01µM*	-14.3%
CN(C)C(=O)[C@@H]1C[C@@H](Sc2nc3ccccc3[nH]2)CN1Cc1ccnc2ccccc12	nt	-0.8%	nt	nt	nt	nt
CN1/C(=C\C(=O)COc2ccc3c(c2)OCO3)C(C)(C)c2ccccc21	-19.3%	-0.4%	-2.1%	9.0%	22.4µM*	-8.0%
c1ccc(-c2cnn3c(-c4ccccc4)c(-c4ccccc4)nc3n2)cc1	34.9%[10 µM]	?	2.82µM*	?	-8.0%	3.5%
CN(c1cccc(Cl)c1)S(=O)(=O)c1cccc(C(=O)Nc2nc3ccccc3[nH]2)c1	6.9%[1.9 µM]	-0.5%	2.0%	-0.4%	20µM*	5.5%
Fc1ccc(N2CCN(Cc3ccc4c(c3)CN(Cc3cccn3-c3cccnc3)CCO4)CC2)cc1	nt	-0.3%	nt	nt	nt	nt
COc1ccc(C(=O)c2ccc(N3CCN(C(=O)c4ccc(F)cc4)CC3)c(F)c2)cc1Br	-48.6%	-0.3%	-5.3%	-7.4%	12.6µM*	-8.9%
COc1ccc(C=NNc2ccc([N+](=O)[O-])cn2)cc1	nt	11.2µM*	nt	1.2%	nt	nt
O=C(N/N=C/c1sc2ccccc2c1O)c1cccc2ccccc12	-87.0%[10 µM]	0.5%	0.0%	25.4%	1.41µM*	-14.2%
Cn1c(SCC2CCCO2)nnc1C1CCN(Cc2ccccc2O)CC1 (centres undefined)	nt	-0.6%	nt	nt	nt	nt
CN(C)CCNC(=O)/C(=C/c1ccc(-c2ccc(Cl)cc2Cl)o1)NC(=O)c1ccccc1	nt	-1.7%	6.7%	-2.4%	35.5µM*	-0.1%
COc1cccc(/C=N\NC(=O)C2C(=O)NCC2c2ccccc2)c1O (centres undefined)	-48.1%	-1.8%	0.8%	2.3%	11.2µM*	-10.8%
O=C(COC(=O)c1ccc2c(c1)C(=O)N(c1cccc3ncccc13)C2=O)c1ccc(Cl)cc1	25.1%[10 µM]	10.0%	9.0%	-2.6%	-17.4%	-1.3%
Cc1ccc2[nH]c(C(=O)N3CCc4c(cnc(C)c4CNC(=O)c4ccccc4F)C3)cc2c1	nt	-0.5%	nt	nt	nt	nt

Compound activity: PubChem BioAssay, National Center for Advancing Translational Sciences (NCATS)
